Only some compounds are listed: those with a hit (about 11% of all), similar ones and a draw of the others.
Pf growth 48h – inhibits P. falciparum growth in the first generation, 48 h. P. falciparum luciferase growth in erythrocytes, 48 h. Potency, µM (titrated, usually from 28.7 µM), for inactives: at the highest dose activity change, negative = inhibition, actives largely listed as inhibitors. 310,000 compounds, 5.9% hits. AID 504832; further: on the % scale 0 is the no-effect control and ±100 the full control effect
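Cell-based growth assay: transgenic P. falciparum expressing firefly luciferase, cultured in red cells within RPMI 1640 containing 0.5% w/v Albumax, 24 mM bicarbonate and gentamycin. A drop in luciferase activity indicates inhibition.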
VACV mCherry inh – inhibitors of vaccinia virus infection (mCherry reporter signal). Vaccinia virus mCherry reporter infection, fluorescence. 310,000 compounds, 0.63% hits. Potency, µM (titrated, usually from 36.5 µM), without a hit: at the highest dose activity change, negative = inhibition, most hits filed as inhibitors. AID 720579; calls by dose curve; tested in A549 cells; further: on the % scale 0 is the no-effect control and ±100 the full control effect; nearly all actives have a fitted effect of over 35% in size
HCV inh – blocks hepatitis C virus; Potency, µM (doses to about 41.8 µM), for inactives: at the highest dose activity change, negative = inhibition, hits mostly inhibitors; AID 651820; 340,000 compounds, 3.4% hits; Huh7.5.1 HCVcc-Cre infection, luciferase reporter, 44 h; further: on the % scale 0 is the no-effect control and ±100 the full control effect
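Cells (1,000/well) were plated 4 h before compound, then infected with HCVcc-Cre virus (~0.5 moi). After 44 h further culture, infection was read as luciferase luminescence following a 15 min substrate incubation at room temperature.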
Pf growth 96h – P. falciparum growth inhibition at 96 hour, primary screen for plastid delayed-death inhibitors; P. falciparum luciferase reporter growth, 96 h; AID 504834; 320,000 compounds, 6.9% hits; Potency, µM (doses to about 28.7 µM), without a hit: at the top dose activity change, negative = inhibition, actives largely listed as inhibitors; further: on the % scale 0 is the no-effect control and ±100 the full control effect
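96 h incubation, 37 C, 5% CO2, of luciferase-reporter P. falciparum-infected RBCs (2% hematocrit, 0.05% parasitemia final) with test compounds; endpoint luminescence.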
Vaccinia Venus – inhibitors of vaccinia virus (Venus reporter); Potency, µM (top dose mostly 36.5 µM), for inactives: at the highest dose activity change, negative = inhibition, hits mostly inhibitors; Vaccinia virus Venus reporter expression, fluorescence; 330,000 compounds, 0.46% hits; calls by dose curve; tested in A549 cells; further: on the % scale 0 is the no-effect control and ±100 the full control effect; nearly all actives have a fitted effect of over 30% in size
NS1 function inh – influenza NS1 inhibition; Potency, µM (highest dose often 46.1 µM), for the others: top-dose activity, positive = more growth; 270,000 compounds, 0.4% hits; AID 2326; calls by dose curve; further: actives are rising curves; nearly all actives have a fitted effect of over 50% in size
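Recovery from NS1-induced slow growth read by OD600 in budding yeast switched to galactose assay medium (pH 6.0, -URA) at 1:100 dilution. Compound 23 nl per well; the matching strain lacking NS1 serves as control.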
Numbers without * were called inactive; i = inactive; ? = inconclusive; · = no result given; [ ] = dose if it differs, or a comment. Unless noted, the call rests on the fitted dose curve; in most records, active means well fitted inhibition curve with a large enough effect; inconclusive means small, poorly fitted or top-dose-only effect, or another doubt; inactive means no such curve, though single readings can be large or run the other way. Potency means the concentration at half of the fitted maximal effect.

SMILES	Pf growth 48h	VACV mCherry inh	HCV inh	Pf growth 96h	Vaccinia Venus	NS1 function inh
COc1ccc(C(CNC(=O)c2cc(S(=O)(=O)N3CCN(c4ccccc4)CC3)ccc2Cl)N(C)C)cc1 (configuration not stated)	·	·	15.8µM*	·	·	·
Cc1ccc(C(c2nnnn2CS(=O)(=O)c2ccc(C)cc2)N2CCN(c3ncccn3)CC2)cc1 (configuration not stated)	4.15µM*	·	-6.7%	?	·	8.9%
CCc1ccc(OCC(=O)OCC(=O)NCCNC(=O)COC(=O)COc2ccc(CC)cc2)cc1	13.6%	-1.4%	22.5%	49.6%	-19.7%	3.9%
CCOC(=O)/C=C1\CN(Cc2cc(OC)c(OC)c(OC)c2)S(=O)(=O)c2ccc(C(F)(F)F)cc21	?	-25.8%	?	?	?	0.5%
O=[N+]([O-])c1cccc(-c2n[nH]c(=S)n2-c2ccccc2)c1	7.3%	-21.2%	16.1%	21.4%	-18.6%	13.1%
O=C1NC2(CCCCC2)C(=O)N1c1cccc(Cl)c1	27.9%	·	5.8%	22.8%	·	0.3%
CC(=O)C(N=Nc1ccccc1)(Sc1nnc(-c2ccccc2)n1-c1ccccc1)C(=O)Nc1ccccc1 (configuration not stated)	13.1µM*	·	-15.7%	11.7µM*	·	?
Cc1ccc(Nc2ncc(C(=O)N3CCN(c4cccc(Cl)c4)CC3)c3ccccc23)cc1Cl	·	-14.7%	·	·	-12.4%	·
Cc1cccc(N2CCN(C(=O)CCCn3c(=S)[nH]c4cc5c(cc4c3=O)OCO5)CC2)c1C	?	?	?	-8.0%	?	?
COC(=O)/C(=C\c1ccc([N+](=O)[O-])o1)NC(=O)c1ccccc1	·	-10.2%	?	13.1µM*	6.1%	-10.1%
CCOC(=O)CSC1=C(C#N)C(c2ccc3c(c2)OCO3)CC(=O)N1 (configuration not stated)	5.9%	-30.4%	?	·	?	-22.4%
COc1ccccc1-c1nn(-c2ccccc2)cc1C(=O)NC1CC1	6.8%	·	-2.5%	?	·	·
CC1CCN(S(=O)(=O)c2c[nH]c(=O)[nH]c2=O)CC1	-2.4%	-12.2%	10µM*	1.3%	-4.9%	·
CCCC(=O)c1c(C)c2ccccc2n1C	-12.2%	·	-0.7%	3.29µM*	·	?
O=C1C(=O)c2ccccc2C(O)=C1C(C1=C(O)c2ccccc2C(=O)C1=O)c1ccc(Cl)cc1	·	·	·	·	·	8.6%
O=C(c1ccc(-c2ccccc2Cl)o1)N1CCN(S(=O)(=O)c2cccs2)CC1	5.7%	-11.6%	14.1µM*	?	-29.2%	·
Cc1ccccc1CC1(CO)CCCN(C(=O)c2ccccc2N(C)C)C1 (configuration not stated)	?	-7.2%	-9.5%	0.928µM*	-3.8%	-7.1%
Cc1ccccc1CNS(=O)(=O)c1csc(C(N)=O)c1	-27.4%	-9.5%	9.0%	6.57µM*	-5.2%	6.3%
COCCN(CCOC)S(=O)(=O)c1ccc(C(=O)Nc2nnc(C3CC3)o2)cc1	-10.8%	-10.4%	-1.7%	·	-5.2%	-7.6%
Cc1cccc(NC(=O)COC(=O)CCCC2=NS(=O)(=O)c3ccccc3N2)c1	0.2%	-3.7%	7.4%	18.1%	-8.4%	6.0%
Cc1onc(-c2ccc(Cl)cc2)c1-c1ccnn1S(=O)(=O)c1cccc(C(F)(F)F)c1	1.65µM*	-12.6%[7.34 µM]	?	3.29µM*	-3.9%[7.34 µM]	0.7%
COc1cccc(N(C(=O)CNC(=O)c2ccco2)C(C(=O)NC2CCCCC2)c2ccncc2)c1 (configuration not stated)	-5.1%	i	31.1%	9.28µM*	-14.2%	-8.2%
CCN=C1SC(CC(=O)Nc2ccc(C(F)(F)F)cc2)C(=O)N1CC (configuration not stated)	2.62µM*	i	-6.0%	54.5%	-29.4%	9.6%
Cn1c(SCCCC(=O)c2ccc(Br)cc2)nnc1-c1ccncc1	·	·	?	8.28µM*	·	-3.3%
CC(NCCC(c1ccccc1)c1ccccc1)c1ccccc1 (configuration not stated)	13.5µM*	?	?	10.7µM*	?	-18.3%
SMILES	Pf growth 48h	VACV mCherry inh	HCV inh	Pf growth 96h	Vaccinia Venus	NS1 function inh
CC(C)CNC(=O)C1(C)CCCN1C(=O)CCc1cccs1 (configuration not stated)	·	6.7%	·	·	-4.7%	·
O=C(OCC1CCCO1)c1ccc2c(c1)N(Cc1cccc(F)c1)C(=O)c1ccccc1S2(=O)=O (configuration not stated)	·	-6.4%	·	·	-7.6%	·
COc1ccc(OC)c(Nc2c3c(nc4ccccc24)CCC3)c1	?	-27.6%	?	?	-24.6%	0.3%
CCOC(=O)c1c(C)[nH]c(C(=O)COC(=O)/C=C/c2ccc(O)c(OC)c2)c1C	?	-17.7%	?	3.5%	-4.0%	?
Cc1nn(Cc2ccccc2)c(C)c1C(=O)OCC(=O)c1cc(C)n(C2CC2)c1C	14.7µM*	·	?	·	·	-1.5%
C=CCOc1c(CNc2ccc(C(=O)O)cc2)cccc1OC	12.5%	i	33.3%	4.65µM*	-11.9%	-6.3%
C=CCN=c1scc(C)n1/N=C/c1ccc(O)c(O)c1	?	-0.4%	11.2µM*	1.6%	3.7%	·
O=C(c1ccccc1)c1coc2c1C(=O)c1ccccc1C2=O	?	-9.8%	-0.2%	-16.2%	-6.2%	·
CCN(CC)C(=O)CNC(=O)c1nn(-c2ccc(OC)c(Cl)c2)c(=O)c2ccccc12	4.15µM*	-14.7%	-10.9%	-21.0%	-2.0%	10.1%
O=C(O)CCN1C(=O)C2C3C=CC(C3)C2C1=O (configuration not stated)	-4.5%	?	1.1%	?	6.6%	1.2%
COC(=O)c1nc(-c2ccccc2)n[nH]1	13.8%	·	14.6%	9.3%	·	-2.5%
O=C(NC(=S)Nc1cccc2c(O)cccc12)c1ccco1	?	?	-8.7%	?	-13.4%	-21.3%
CC1CCc2nn(CC(=O)NCCN3CCOCC3)cc2C1 (configuration not stated)	14.8%	-3.1%	-1.9%	?	5.3%	3.8%
O=C(Nc1nccs1)c1cc(S(=O)(=O)N2CCOCC2)ccc1Cl	-2.6%	-11.2%	1.6%	6.3%	-10.2%	-1.2%
CC(C)(C)[C@H]1C=C(C(=O)NCc2nc3ccccc3[nH]2)O[C@@H](OCCCCO)C1	?	-4.0%	-5.5%[8.37 µM]	10.4µM*	-6.4%	1.5%
CCOC(=O)c1c(C)c2c(=O)[nH]cnc2n1-c1ccccc1	·	·	-29.8%	12.8%	·	0.0%
O=C(COc1ccccc1Cl)Nc1cccc(S(=O)(=O)N2CCCC2)c1	?	·	10µM*	?	·	·
CCOC(=O)C1=C(C)NC(C)=C(C(=O)OCC)C1c1sccc1C	5.22µM*	·	-15.3%	49.1%	·	-68.5%
O=C(NCc1cccnc1)c1ccc(NS(=O)(=O)c2ccccc2)cc1	-20.6%	i	-5.3%	20.6%	-8.6%	3.0%
